# Source: PubChem BioAssay (NCATS)
# Results filed as inconclusive are left out. Some of the results follow. Active and inactive are the calls of the source. Unless noted, calls come from the whole dose curve; as a rule, active = well fitted curve in the direction sought with a large enough effect; inconclusive = small, poorly fitted or top-dose-only effect, or another doubt; inactive = no such curve, though single readings can be large; an effect the other way counts as inactive or inconclusive.
# Legend:
# [1] = qHTS for Inhibitors of Ubiquitin-specific Protease USP2a Using CHOP2 as the Reporter: Cytotox Assay (AID 652170);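 note: plate controls were DMSO-treated cells for no effect and wells without cells for full effect; nearly all actives have a fitted effect of over 70% in size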
# Procedure, shortened: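 HCT116 human colon cancer cells, 600 per well in DMEM with 10% FBS, exposed to compounds for 72 hr at 37 deg C. ATP measured by CellTiter-Glo luminescence, normalized to DMSO cells and no-cell background.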
# [2] = molecular target: Ubiquitin carboxyl-terminal hydrolase 2 (Homo sapiens) (UniProt O75604); experiment: qHTS for Inhibitors of Ubiquitin-specific Protease USP2a Using CHOP2 as the Reporter: K484 Substrate (AID 652173);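 note: cleavage of internally quenched K48 di-ubiquitin substrate measured as rising fluorescence over time; potency is the fitted concentration of half-maximal effect; nearly all actives have a fitted effect of over 70% in size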
# Procedure, shortened: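 USP2 (dispensed at 5 nM) was pinned with compounds, then DiUb K48 internally quenched fluorescent substrate (dispensed at 100 nM) was added. The buffer was 20 mM Tris pH 8, 2 mM beta-mercaptoethanol and 0.05% CHAPS. Cleavage was read kinetically as rising fluorescence, Ex 525/Em 598.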
# [3] = molecular target: Calcium and integrin-binding protein 1 (Homo sapiens) (UniProt Q99828); experiment: Primary qHTS for Identification of Calcium Integrin Binding Protein 1 (CIB1) Competitor (AID 1508620);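 note: GST tagged CIB1 binding a fluorescein labelled alphaIIb integrin peptide tracer; top concentration of the series differs between compounds; % is set by controls: 0 for no effect and ±100 for the full control effect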
# Procedure, shortened: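 CIB1-GST (1 uM final) and compound incubated 15 min at room temperature before adding FITC-alphaIIb peptide tracer (100 nM final). Competition for binding read by fluorescence polarization (ex 480, em 540) after another 15 min at room temperature.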
# [4] = qHTS profiling for inhibitors of Plasmodium falciparum (DD2) proliferation (AID 743323; call rule not given here); conditions: lower = more inhibition; at 28.7 µM (top of the series)
# Procedure, shortened: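 1536-well qHTS; infected RBCs 0.3% parasitemia/2.5% Hct final; cpd 72 h 37 C 5% CO2; lysis buffer + SYBR Green I, o/n RT dark; FI 485/535; norm. to 0.29 uM artemisinin and DMSO, plate-stack corrected.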
# [5] = qHTS profiling for inhibitors of Plasmodium falciparum (HB3) proliferation (AID 743324); conditions: Plasmodium falciparum HB3 blood-stage proliferation; at 28.7 µM (top of the series);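 note: 100% = DMSO vehicle wells and 0% = artemisinin-treated control wells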
# Procedure, shortened: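 P. falciparum HB3 grown in erythrocytes (0.3% parasitemia, 2.5% hematocrit final) with compound for 72 h at 37 C, 5% CO2. Parasite DNA detected by SYBR Green after saponin/triton lysis overnight; normalized to 0.29 uM artemisinin and DMSO.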
# [6] = molecular target: Cytochrome P450 3A4 (Homo sapiens) (UniProt P08684); experiment: qHTS Assay for Inhibitors and Substrates of Cytochrome P450 3A4 (AID 884); note: potency is the fitted concentration of half-maximal effect; nearly all actives have a fitted effect of over 50% in size
# Procedure, shortened: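 20 nM human CYP3A4 with 25 uM Luciferin-PPXE (at KM) in 200 mM KPO4, preincubated 10 min with compound; NADPH regeneration started a 60 min RT reaction. Luciferin detected by luminescence, normalized to 57 uM ketoconazole as full inhibition.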
# [7] = molecular target: Cytochrome P450 3A4 (Homo sapiens) (UniProt P08684); experiment: qHTS Assay for Activators of Cytochrome P450 3A4 (AID 885); note: nearly all actives have a fitted effect of over 65% in size
# Procedure, shortened: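 Steps: enzyme/substrate mix dispensed; compound added, 10 min RT; NADPH regeneration solution added, 60 min RT; luciferin detection buffer stops reaction; 20 min later luminescence measured.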
# [8] = Counterscreen qHTS for small molecule stabilizers of the endoplasmic reticulum resident proteome: GLuc-NoTag assay (AID 1508627);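 note: SH-SY5Y cells given compound then 100 nM thapsigargin to empty ER calcium; 0% = thapsigargin alone and -100% = DMSO vehicle control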
# Procedure, shortened: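 Luminescence of Gaussia luciferase secreted into the medium (coelenterazine, 0.07x final, unlysed cells) was the read-out. Human SH-SY5Y neuroblastoma cells constitutively secreting untagged GLuc received compound for 19 h, then 100 nM thapsigargin for 4 h.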
# [9] = molecular target: Flap endonuclease 1 (Homo sapiens) (UniProt P39748); experiment: qHTS Assay for the Inhibitors of FEN1: Confirmatory Assay for Cherry-picked Compounds (AID 720498); conditions: FEN1 flap cleavage, TAMRA/BHQ2 fluorogenic DNA substrate; note: potency is the fitted concentration of half-maximal effect; nearly all actives have a fitted effect of over 60% in size
# Procedure, shortened: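 FEN1 at 10 nM was preincubated with compound for 15 min at room temperature, then 50 nM (final) double-flap DNA substrate was added. TAMRA fluorescence released from the BHQ-2-quenched flap was read at 0 and 15 min (ex 525/em 598 nm).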
# [10] = qHTS profiling of the MIPE4 collection as inhibitors of Plasmodium falciparum (3D7) proliferation (AID 743344; call rule not given here;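 note: scaled between DMSO vehicle wells and 0.29 µM artemisinin as full inhibition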); conditions: P. falciparum 3D7 in erythrocytes, SYBR Green DNA fluorescence, 72 h; at 28.5 µM (top of the series)
# Procedure, shortened: (§1)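 Erythrocytes infected with P. falciparum (0.3% parasitemia, 2.5% hematocrit) incubated with compounds 72 h at 37 C, 5% CO2. Lysis with saponin/Triton buffer containing SYBR Green I, overnight at room temperature in the dark; DNA fluorescence (485/535 nm) normalised to 0.29 uM artemisinin and DMSO.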
# [11] = qHTS profiling of the MIPE4 collection as inhibitors of Plasmodium falciparum (DD2) proliferation (AID 743345; call rule not given here); conditions: P. falciparum Dd2 in erythrocytes, SYBR Green DNA, 72 h; at 28.5 µM (top of the series)
# Procedure, shortened: as §1
# [12] = qHTS profiling of the MIPE4 collection as inhibitors of Plasmodium falciparum (DD2) proliferation (Rep 2) (AID 743346; call rule not given here); conditions: P. falciparum Dd2 in erythrocytes, SYBR Green DNA, 72 h; at 28.5 µM (top of the series)
# Procedure, shortened: as §1
# [13] = qHTS profiling of the MIPE4 collection as inhibitors of Plasmodium falciparum (HB3) proliferation (AID 743347; call rule not given here;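 note: plate controls were DMSO vehicle wells for no effect and artemisinin wells for full effect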); conditions: P. falciparum HB3 in erythrocytes, SYBR Green DNA, 72 h; at 28.5 µM (top of the series)
# Procedure, shortened: as §1
# Chain of Cytochrome P450 3A4 (Homo sapiens) (P08684 whole entry, looked up): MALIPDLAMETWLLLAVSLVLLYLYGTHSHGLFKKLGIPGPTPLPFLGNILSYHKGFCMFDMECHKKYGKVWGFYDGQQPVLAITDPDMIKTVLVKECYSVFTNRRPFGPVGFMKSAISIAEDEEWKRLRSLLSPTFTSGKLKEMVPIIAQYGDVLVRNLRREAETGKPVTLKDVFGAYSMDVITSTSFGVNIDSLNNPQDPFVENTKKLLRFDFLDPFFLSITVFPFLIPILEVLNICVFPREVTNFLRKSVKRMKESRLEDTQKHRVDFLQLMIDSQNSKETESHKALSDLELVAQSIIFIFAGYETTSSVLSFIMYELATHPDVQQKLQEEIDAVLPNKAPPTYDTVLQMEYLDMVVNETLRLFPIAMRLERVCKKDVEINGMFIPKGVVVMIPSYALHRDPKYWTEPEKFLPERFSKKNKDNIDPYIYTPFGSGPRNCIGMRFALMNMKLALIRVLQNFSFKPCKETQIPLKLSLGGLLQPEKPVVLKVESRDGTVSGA
# Chain of Calcium and integrin-binding protein 1 (Homo sapiens) (Q99828 whole entry, looked up): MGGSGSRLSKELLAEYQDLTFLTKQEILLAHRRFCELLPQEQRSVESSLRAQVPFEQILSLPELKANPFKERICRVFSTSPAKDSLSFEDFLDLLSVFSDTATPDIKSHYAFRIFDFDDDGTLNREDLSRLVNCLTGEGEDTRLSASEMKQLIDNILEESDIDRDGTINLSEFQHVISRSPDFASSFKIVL
# Chain of Ubiquitin carboxyl-terminal hydrolase 2 (Homo sapiens) (O75604 whole entry, looked up): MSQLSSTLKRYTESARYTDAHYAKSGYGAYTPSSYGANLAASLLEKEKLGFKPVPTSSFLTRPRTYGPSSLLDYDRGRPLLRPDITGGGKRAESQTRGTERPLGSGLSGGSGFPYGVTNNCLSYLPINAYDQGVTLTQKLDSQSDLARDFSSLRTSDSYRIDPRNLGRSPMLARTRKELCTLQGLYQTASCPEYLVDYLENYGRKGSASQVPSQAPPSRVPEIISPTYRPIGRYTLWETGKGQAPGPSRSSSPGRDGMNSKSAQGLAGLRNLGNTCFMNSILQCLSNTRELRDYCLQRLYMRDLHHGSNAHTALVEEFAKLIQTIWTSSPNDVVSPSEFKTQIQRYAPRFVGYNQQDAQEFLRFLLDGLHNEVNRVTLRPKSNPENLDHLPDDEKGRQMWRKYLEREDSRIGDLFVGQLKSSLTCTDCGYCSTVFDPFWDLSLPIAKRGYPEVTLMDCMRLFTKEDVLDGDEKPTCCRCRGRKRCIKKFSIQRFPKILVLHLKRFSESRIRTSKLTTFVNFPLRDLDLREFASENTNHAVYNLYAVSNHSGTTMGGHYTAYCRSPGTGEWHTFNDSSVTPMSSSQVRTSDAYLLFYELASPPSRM
# Chain of Flap endonuclease 1 (Homo sapiens) (P39748 whole entry, looked up): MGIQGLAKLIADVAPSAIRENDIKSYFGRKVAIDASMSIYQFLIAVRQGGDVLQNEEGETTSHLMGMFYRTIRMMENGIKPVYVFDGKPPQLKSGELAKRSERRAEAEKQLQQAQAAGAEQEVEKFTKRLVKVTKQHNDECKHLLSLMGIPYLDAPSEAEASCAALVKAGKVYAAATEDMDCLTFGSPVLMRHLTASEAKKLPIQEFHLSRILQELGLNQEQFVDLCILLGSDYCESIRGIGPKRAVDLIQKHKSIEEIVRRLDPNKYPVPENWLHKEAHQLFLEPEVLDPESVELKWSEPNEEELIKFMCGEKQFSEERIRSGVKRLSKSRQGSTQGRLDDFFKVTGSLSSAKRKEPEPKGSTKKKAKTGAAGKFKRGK
compound,measurement,setting,value
Cc1ccc(-c2cc(C(=O)Nc3ccc(S(N)(=O)=O)cc3)c3ccccc3n2)cc1C,Potency,[1],inactive
same,Potency,[2],7.69 µM (active)
same,Potency,[3],inactive
O=C(Nc1nc(-c2ccccc2)cs1)c1ccccc1[N+](=O)[O-],Potency,[2],12.2 µM (active)
same,Potency,[3],inactive
N[C@@H](Cc1ccc(O[S+](=O)([O-])c2cccc3cnccc23)cc1)C(=O)N1CCN(c2ccccc2)CC1,"activity, percent of control",[4],3.27%
same,"remaining proliferation (% of control), lower = more inhibition",[5],1.2%
same,Potency,[3],inactive
Cc1nc(NCc2ccccc2)c2nc(-c3ccccc3)n(CCN3CCOCC3)c2n1,Potency,[6],0.631 µM (active)
same,Potency,[7],inactive
same,Potency,[3],inactive
COc1ccc(C2Nc3ccccc3C(=O)N2c2ccccc2)cc1COc1ccc(NC(C)=O)cc1 (configuration not stated),Potency,[8],inactive
COc1ccc(-c2ccc3ncnc(NCc4cccs4)c3c2)cc1OC,Potency,[9],37.9 µM (active)
same,Potency,[3],inactive
CC(C)(C)OC(=O)N[C@@H](Cc1ccc(O[S+](=O)([O-])c2cccnc2)cc1)C(=O)N1CCN(c2ccccc2)CC1,"activity, percent of control",[4],0.682%
same,"remaining proliferation (% of control), lower = more inhibition",[5],-0.169%
same,Potency,[3],inactive
CC(C)(C)OC(=O)N[C@@H](Cc1ccc(O[S+](=O)([O-])c2cccc3cnccc23)cc1)C(=O)N1CCN(Cc2ccccc2)CC1,"parasite growth, % of DMSO control",[10],5.32%
same,"parasite growth remaining, % of DMSO control (lower = more inhibition)",[11],7.86%
same,"parasite growth, % of control (lower = inhibition)",[12],22.5%
same,"growth, % of control",[13],10.3%
same,Potency,[3],inactive
O=C([C@H](Cc1ccc(O[S+](=O)([O-])c2cccc3cccnc23)cc1)N[S+](=O)([O-])c1cccnc1)N1CCN(c2ccccc2)CC1,"activity, percent of control",[4],0.179%
same,"remaining proliferation (% of control), lower = more inhibition",[5],-0.167%
same,Potency,[3],inactive
O=C(Nc1ccc(-c2ccccc2)cc1)[C@H](Cc1ccc(O[S+](=O)([O-])c2cccc3cnccc23)cc1)N[S+](=O)([O-])c1cccc2cnccc12,"parasite growth, % of DMSO control",[10],5.02%
same,"parasite growth remaining, % of DMSO control (lower = more inhibition)",[11],10.4%
same,"parasite growth, % of control (lower = inhibition)",[12],17.5%
same,"growth, % of control",[13],6.38%
same,Potency,[3],inactive
C1CCC[C@H]2CCCN3CC[C@H](CCCCCC[C@@H]4CCCN5CC[C@H](CC1)OC45)OC23,"activity change, negative = inhibition",[8],16.2% [at 9.46 µM] (inactive)
CC(C)(C)c1cc(O)c(CN)c(C(C)(C)C)c1,"activity, percent of control",[4],0.498%
same,"remaining proliferation (% of control), lower = more inhibition",[5],-0.148%
same,"parasite growth, % of DMSO control",[10],6.1%
same,"parasite growth remaining, % of DMSO control (lower = more inhibition)",[11],7.28%
same,"parasite growth, % of control (lower = inhibition)",[12],19.6%
same,"growth, % of control",[13],4.33%
same,Potency,[3],inactive
CC(C)(C)OC(=O)N[C@@H](Cc1ccc(OS(=O)(=O)c2cccc3cnccc23)cc1)C(=O)N1CCCN(C(=O)OC(C)(C)C)CC1,"parasite growth, % of DMSO control",[10],5.32%
same,"parasite growth remaining, % of DMSO control (lower = more inhibition)",[11],7.99%
same,"parasite growth, % of control (lower = inhibition)",[12],34.3%
same,"growth, % of control",[13],7.55%
same,Potency,[3],inactive
N[C@@H](Cc1ccc(OS(=O)(=O)c2cccnc2)cc1)C(=O)N1CCN(c2ccccc2)CC1,"activity, percent of control",[4],15.1%
same,"remaining proliferation (% of control), lower = more inhibition",[5],27.8%
same,Potency,[3],inactive
O=C([C@@H](Cc1ccc(O[S+](=O)([O-])c2cccnc2)cc1)N[S+](=O)([O-])c1cccc2cccnc12)N1CCN(c2ccccc2)CC1,"activity, percent of control",[4],0.464%
same,"remaining proliferation (% of control), lower = more inhibition",[5],0.336%
same,Potency,[3],inactive
CCCn1c(C)nc2c(N3CCCN(Cc4ccccc4)CC3)nc(C)nc21,Potency,[6],7.94 µM (active)
same,Potency,[7],inactive
same,Potency,[3],inactive
